# Experimental data reported in PubChem BioAssay AID588342 (National Center for Advancing Translational Sciences (NCATS), 2011).
# The whole screen tested about 360,000 compounds, of which about 25,000 (6.9%) were called active. Roughly 9% stayed inconclusive and do not appear here. The call rests on the fitted dose curve; in most records, active means well fitted inhibition curve with a large enough effect; inconclusive means small, poorly fitted or top-dose-only effect; inactive means flat fitted curve, though single readings scatter. Many of the other results were omitted from the sample, so actives are more common in it than they were.
# Target: Luciferin 4-monooxygenase (Photinus pyralis) (UniProt P08659)
# Test: qHTS profiling assay for firefly luciferase inhibitor/activator using purifed enzyme and Km concentrations of substrates (counterscreen for miR-21 project); further: nearly all actives have a fitted effect of over 55% in size;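 on activity change, negative = inhibition: plate controls were vehicle for no effect and reference inhibitor for full effect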
# Conditions: purified FLuc, luminescence inhibition; series mostly up to 57.5 µM; activity change, negative = inhibition: at the top concentration
# Summary of the method: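 Biochemical qHTS of compounds, final roughly 60 µM downward over six points, against 10 nM purified firefly luciferase using Km concentrations of substrates (10 uM D-luciferin, 10 uM ATP) in Tris acetate pH 7.5 buffer; luminescence output.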
# Potency means the concentration at half of the fitted maximal effect.
# Sequence of Luciferin 4-monooxygenase (Photinus pyralis) (P08659 whole entry, looked up): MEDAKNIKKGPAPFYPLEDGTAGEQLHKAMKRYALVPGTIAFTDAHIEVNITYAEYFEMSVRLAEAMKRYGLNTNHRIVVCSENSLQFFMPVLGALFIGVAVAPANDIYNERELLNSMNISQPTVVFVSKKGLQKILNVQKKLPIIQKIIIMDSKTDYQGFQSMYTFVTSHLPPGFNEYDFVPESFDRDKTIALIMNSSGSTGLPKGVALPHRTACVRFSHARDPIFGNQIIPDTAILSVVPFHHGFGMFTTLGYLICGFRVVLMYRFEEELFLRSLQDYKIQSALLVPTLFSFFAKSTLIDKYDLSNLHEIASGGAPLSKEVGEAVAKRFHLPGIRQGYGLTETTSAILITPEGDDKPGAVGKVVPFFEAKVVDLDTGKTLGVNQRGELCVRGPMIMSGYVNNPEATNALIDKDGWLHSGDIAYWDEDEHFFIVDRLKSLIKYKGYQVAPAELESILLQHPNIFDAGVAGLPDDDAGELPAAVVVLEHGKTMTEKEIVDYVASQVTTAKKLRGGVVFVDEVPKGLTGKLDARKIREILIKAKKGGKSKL
SMILES,"activity change, negative = inhibition",Potency
CCOC(=O)c1cc(NC(=O)c2ccc(F)cc2)c(=O)n2c1oc1ccccc12,-2.27% (inactive),
COc1ccc(-n2nc(C(=O)Nc3cc(OC)c(OC)c(OC)c3)c3ccccc3c2=O)c(OC)c1,-2.72% (inactive),
Cc1ccc2c(c1)N(C(=O)Nc1ccc(Br)cc1F)CCO2,0.456% (inactive),
O=C(Nc1nc2ccccc2s1)c1ccc2c(c1)OCO2,,0.301 µM (active)
O=C1CCCc2c1nc(-c1cccc(Cl)c1)n2O,-0.28% (inactive),
CC(C)c1ccc(NC(=O)CN(C)S(=O)(=O)c2ccc3c(c2)c(=O)n(C)c(=O)n3C)cc1,-17.2% (inactive),
Fc1ccc2[nH]c3c(N4CCN(Cc5ccc6c(c5)OCO6)CC4)ncnc3c2c1,-1.87% (inactive),
COc1ccc(CC(=O)Nc2nnc3n2CCS3)cc1OC,-3.34% (inactive),
O=C(CSc1nnc2ccccn12)c1ccccc1,,23.9 µM (active)
CN1CCN(CC(=O)Nc2cccc([N+](=O)[O-])c2)CC1,1.74% (inactive),
C/C(=N/NC(=O)c1ccncc1)c1ccc2c(c1)OCO2,-13.6% (inactive),
COc1cccc(/C(C)=N/Nc2ncc(Cl)cc2Cl)c1,,19 µM (active)
COc1cccc(C(=O)NCc2ccc3c(c2)CCN3C(=O)c2ccncc2)c1,1.74% (inactive),
O=C(CN1CCSc2ccccc21)N1CCN(c2ccccc2)CC1,-5.65% (inactive),
COc1cc(NS(=O)(=O)c2ccc3c(c2)OCC(C(=O)N2CCCC2)O3)cc(OC)c1 (stereo unspecified),-13.5% (inactive),
Cc1noc(NS(=O)(=O)c2ccc(NC(=O)C34CCC(CC3)C4)cc2)c1C,0.134% (inactive),
O=C(Nc1cccc2cccnc12)c1cccc2c(Br)cccc12,-2.63% (inactive),
COC(=O)c1ccc(NC(=O)c2ccco2)cc1,,15.1 µM (active)
Fc1cccc(Cl)c1CSc1ccc(-c2ccco2)nn1,,13.5 µM (active)
COc1ccc(NC(=O)NCc2ccc3c(c2)OCO3)c(OC)c1,6.28% (inactive),
COc1cccc(C(=O)NCCSc2ccc(Br)cc2)c1,-13.2% (inactive),
COc1ccc([C@H]2CC(=O)C=C(c3ccc(C)cc3)C2)cc1,-13.8% (inactive),

SMILES,"activity change, negative = inhibition",Potency
CSc1ccc(CCNC(=O)c2cnn(-c3ccccc3)c2-n2cccc2)cc1,-14.2% (inactive),
OC(c1nc2ccc(F)cc2[nH]1)C(O)c1nc2ccc(F)cc2[nH]1 (stereo unspecified),-2.89% (inactive),
Cc1cc(OCC(=O)NCC2(N(C)C)CCCCC2)cc(C)c1Cl,-0.865% (inactive),
O=c1c2ccccc2ncn1/N=C/c1ccccc1,,1.69 µM (active)
CN(C)S(=O)(=O)c1cccc(NC(=O)COC(=O)C2(c3ccccc3F)CCCC2)c1,3.61% (inactive),
COc1cccc(CNCc2c(C(=O)O)n(Cc3ccc(C)cc3)c3cc(C)ccc23)c1OC,-2.43% (inactive),
CCOc1ccccc1CNC(=O)C1CCCN(S(=O)(=O)c2ccc3c(ccn3C)c2)C1 (stereo unspecified),1.69% (inactive),
CCCNC(=O)C1CCN(c2nc3ccc(C)cc3[nH]2)CC1,-13.2% (inactive),
Clc1ccc(N/N=C/c2cccs2)nn1,-5.8% (inactive),
CCOC(=O)C1CCN(c2ncnc3c2c(-c2ccccc2)cn3-c2ccc(C)cc2)CC1,-7.38% (inactive),
COCCNC(=O)COc1ccccc1C,-1.43% (inactive),
CCOC(=O)c1nc(-c2ccc3c(c2)OCO3)[nH]c1C,,15.1 µM (active)
COC(=O)CN1C(=O)CSc2ccc(S(=O)(=O)Nc3cc(C)ccc3C)cc21,-3.31% (inactive),
Cc1ccc(NC(=O)c2cccc(S(=O)(=O)N3CCCc4ccccc43)c2)nc1,0.271% (inactive),
COC(=O)Cc1csc(Nc2c(C)n(C)n(-c3ccccc3)c2=O)n1,0.205% (inactive),
CCOC(=O)C1CCN(C(=O)c2cccc(S(=O)(=O)N(CC)c3ccccc3)c2)CC1,1.65% (inactive),
Cc1ccc(NC(=O)CCNC(=O)c2ccc([N+](=O)[O-])cc2)cc1S(=O)(=O)N1CCOCC1,4.27% (inactive),
CCOC(=O)N1CCN(C(=O)C(=O)Nc2sc3c(c2C#N)CC(C)(C)OC3)CC1,,16.9 µM (active)
CC(Oc1ccccc1F)C(=O)NN (stereo unspecified),1.14% (inactive),
CCOc1ccc(NC(=O)c2cccc3c2C(=O)N(CC2CCCO2)C3)cc1 (stereo unspecified),,8.49 µM (active)
Cc1cc(=O)n(CC(=O)Nc2cccc([N+](=O)[O-])c2)c(-n2nc(C)cc2C)n1,3.47% (inactive),
Cc1ccc(N2CC(NC(=O)Cc3cccs3)CC2=O)cc1 (stereo unspecified),-1.84% (inactive),

SMILES,"activity change, negative = inhibition",Potency
COc1ccc(C(=O)C2CCCN(S(=O)(=O)c3cccc(C)c3)C2)c(C)c1 (stereo unspecified),5.75% (inactive),
CCN(CCCNC(=O)c1cc(Nc2ccc(OC)cc2)nc2ccccc12)c1cccc(C)c1,-6.29% (inactive),
COC(=O)c1cc(Oc2ccc(S(=O)(=O)N3CCOCC3)cc2[N+](=O)[O-])cc(C(=O)OC)c1,6.19% (inactive),
CCOc1ccc(N(CC)S(=O)(=O)N2CCCC(C(=O)NCc3ccc(Cl)cc3)C2)cc1 (stereo unspecified),-15.9% (inactive),
COc1ccccc1OCCCn1c(-c2ccc(Cl)cc2)nc2ccccc2c1=O,1.48% (inactive),
COc1cc(OC)c(S(=O)(=O)Nc2ccccc2C(=O)O)cc1S(=O)(=O)Nc1ccccc1C(=O)O,-6.46% (inactive),
O=C(Nc1cccc(-n2cnnn2)c1)c1cccnc1,-1.84% (inactive),
Cc1nc(-c2ccc(F)cc2)c(CC(=O)N(C)CC(=O)Nc2c(C)cccc2C)s1,-1.73% (inactive),
COC(=O)c1ccc(NCC(=O)N2CCCCCC2)cc1,-11.5% (inactive),
COc1ccc(C2=NN(C(=O)c3cccnc3)C(c3ccccc3)C2)cc1 (stereo unspecified),-10.9% (inactive),
COc1ccc(C2Sc3ccccc3NC3=C2C(=O)c2ccccc23)c(OC)c1OC (stereo unspecified),-0.461% (inactive),
O=c1n(Cc2cccc(C(F)(F)F)c2)c2ccccc2c2nc(-c3ccccc3)nn12,4.37% (inactive),
O=C(COC(=O)c1ncc(Cl)c(Cl)c1Cl)NCc1ccccc1,0.856% (inactive),
O=C(CO/N=C/c1ccc(OC(F)F)cc1)NCc1ccc(F)cc1,-10.7% (inactive),
O=C(Oc1cccc(NC2=NS(=O)(=O)c3ccccc32)c1)c1ccncc1,,26.9 µM (active)
Cc1noc(C)c1CCC(=O)O,-1.99% (inactive),
Cc1csc(NC(=S)Nc2cccc(Cl)c2)n1,,4.78 µM (active)
CN(c1ccc(C(=O)NCCC2=CCCCC2)cc1)S(C)(=O)=O,,9.53 µM (active)
COc1ccc(OC)c(-n2nnc(-c3nc(-c4cc(OC)c(OC)c(OC)c4)no3)c2C)c1,-1.25% (inactive),
COc1ccc(C(=O)NC(Cc2ccc(OC(=O)c3ccc(OC)cc3)cc2)C(=O)O)cc1 (stereo unspecified),,12 µM (active)
COc1cc(OC)c(NC(=O)c2cnc(N3CCCC3)nc2C)cc1Cl,2.64% (inactive),
COC(=O)c1c(NC(=O)C(=O)N2CCCCC2)sc2c1CC(C)(C)OC2,0.968% (inactive),
